Among the data in PubChem BioAssay (EPA / NIEHS) are outcome and AC50 values, retold here.

Calls of active or inactive are those of the source. How the source made its calls: active means hit-call score of the fitted dose curve at least 0.9, where 1 is the maximum; inactive means score below 0.9.

Read-out in the first assay: Interferon-gamma inducible Protein 10 (IP10), CXCL10 (gene 3627)
The assay is described as follows: BSK_KF3CT_IP10: BioMAP Diversity Plus: KF3CT Assay for Interferon-gamma inducible Protein 10 (IP10) Biomarker Activity (AID 2283068). The settings on record: primary human keratinocytes with fibroblasts; actives raise or lower the signal. The method, boiled down: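 Signal is secreted/surface IP-10 by ELISA in a human primary skin co-culture of keratinocytes and foreskin fibroblasts, taken 24 h post-dosing; DMSO served as negative control.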
As for `Oc1ccccc1O`, the outcome was inactive.

The term AC50 denotes the concentration giving half of the maximal activity seen. For the compound `CCN(CC)CCOc1ccc(C(=C(Cl)c2ccccc2)c2ccccc2)cc1`, the AC50 was 13.5 µM (active).

With `CC(COCC(C)OC(=O)c1ccccc1)OC(=O)c1ccccc1` (stereo not drawn), the result was inactive.

Consider `Cc1cc(Cc2ccc(N)c(C)c2)ccc1N`, for which the result was inactive.

Consider `C/C=C/C=C/C(=O)O`, for which the outcome was inactive.

As to `CCCCCCCCCCCCCCCCO`, the result was inactive.

Consider `CC(=O)OC1CC(C)OC(C)O1` (stereo not drawn), for which the outcome was inactive.

Take `O=C(Oc1ccccc1)c1cccc(C(=O)Oc2ccccc2)c1`: the outcome was inactive.

Turning to `CC(C)(C)c1ccccc1`, the result was inactive.

For the compound `O=C1OC(c2ccc(O)cc2)(c2ccc(O)cc2)c2ccccc21`, the result was inactive.

Regarding `CCOCCOCCO`, the result was inactive.

As to `CC(C)(O)c1ccc(CNC(=O)c2cccnc2Oc2ccc(F)cc2)cc1`, the outcome was inactive.

Regarding `CC(C)COC(=O)CCCCC(=O)OCC(C)C`, the result was inactive.

Consider `CC(=O)[C@@]1(O)CC[C@H]2[C@@H]3CCC4=CC(=O)CC[C@]4(C)[C@H]3CC[C@@]21C`, for which the outcome was inactive.

For the compound `COC(=O)CCC(=O)OC`, the outcome was inactive.

As for `CO[C@@H]1COCC[C@@H]1N[C@@H]1CC[C@@](C(=O)N2CCc3ncc(C(F)(F)F)cc3C2)(C(C)C)C1`, the outcome was inactive.

Turning to `CCc1cc(C2=C(C(=O)O)N(c3ccccc3C(F)(F)F)S(=O)(=O)c3ccccc32)cc2c1OCO2`, the outcome was inactive.

Take `O=C(O)c1[nH]n(-c2ccc(S(=O)(=O)O)cc2)c(=O)c1N=Nc1ccc(S(=O)(=O)O)cc1`: the outcome was inactive.

For the compound `Cc1ccc(-c2cc(C(F)(F)F)nn2-c2ccc(S(N)(=O)=O)cc2)cc1`, the outcome was inactive.

Consider `CC(=O)OCC(COC(C)=O)OC(C)=O`, for which the outcome was inactive.

Consider `O=C(N[C@@H](c1ccccc1)[C@@H]1CCCCN1)c1cccc(C(F)(F)F)c1Cl`, for which the concentration at half-maximal activity (AC50) was 37.1 µM (active).

Consider `O=C(O)CC(O)(CC(=O)O)C(=O)O`, for which the result was inactive.

For `Cc1cn([C@H]2C=C[C@@H](CO)O2)c(=O)[nH]c1=O`, the outcome was inactive.

For the compound `CCCC(=O)O`, the outcome was inactive.

Take `O=[Si]=O`: the result was inactive.

For the compound `CC(C)c1cccc(C(C)C)c1NC(=O)NS(=O)(=O)c1cc(C(C)(C)O)co1`, the outcome was inactive.

`CC(=O)CC(c1ccccc1)c1c(O)c2ccccc2oc1=O` (stereo not drawn): the result was inactive.

On to `Nc1nc(Cl)nc2c1ncn2[C@H]1C[C@H](O)[C@@H](CO)O1`, for which the outcome was inactive.

Consider `CCCCCCCCCCCCCCOS(=O)(=O)O`, for which the half-maximal activity concentration (AC50) was 8.99 µM (active).

Read-out in another assay: not listed separately
As to the kind of experiment: BSK_KF3CT_SRB: Viability Assessment in the BioMAP Diversity Plus: KF3CT Assay (AID 2283069).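 Further: total protein by sulforhodamine B staining as a cytotoxicity measure; read 24 h after compound addition.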 The settings on record: primary human keratinocytes with fibroblasts. The method, boiled down:
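Human primary keratinocyte plus foreskin fibroblast co-culture exposed to chemicals for 24 h. Total protein measured by 0.1% sulforhodamine B staining after 10% TCA fixation, read at 560 nm; bidirectional fitting versus DMSO baseline.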
For the compound `Oc1ccccc1O`, the outcome was inactive.

Consider `CCN(CC)CCOc1ccc(C(=C(Cl)c2ccccc2)c2ccccc2)cc1`, for which the half-maximal activity concentration (AC50) is 12 µM (active).

Regarding `CC(COCC(C)OC(=O)c1ccccc1)OC(=O)c1ccccc1` (stereo not drawn), the outcome was inactive.

On to `CC(C)OC(=O)C(C)(C)Oc1ccc(C(=O)c2ccc(Cl)cc2)cc1`, for which the result was inactive.

For `Cc1cc(Cc2ccc(N)c(C)c2)ccc1N`, the outcome was inactive.

Regarding `C/C=C/C=C/C(=O)O`, the outcome was inactive.

As to `CCCCCCCCCCCCCCCCO`, the result was inactive.

Consider `CC(=O)OC1CC(C)OC(C)O1` (stereo not drawn), for which the outcome was inactive.

With `O=C(Oc1ccccc1)c1cccc(C(=O)Oc2ccccc2)c1`, the result was inactive.

As for `CC(C)(C)c1ccccc1`, the result was inactive.

As for `O=C1OC(c2ccc(O)cc2)(c2ccc(O)cc2)c2ccccc21`, the result was inactive.

`CCOCCOCCO`: the outcome was inactive.

For the compound `CC(C)(O)c1ccc(CNC(=O)c2cccnc2Oc2ccc(F)cc2)cc1`, the result was inactive.

In the case of `CC(C)COC(=O)CCCCC(=O)OCC(C)C`, the result was inactive.

As for `CC(=O)[C@@]1(O)CC[C@H]2[C@@H]3CCC4=CC(=O)CC[C@]4(C)[C@H]3CC[C@@]21C`, the outcome was inactive.

On to `COC(=O)CCC(=O)OC`, for which the outcome was inactive.

With `CO[C@@H]1COCC[C@@H]1N[C@@H]1CC[C@@](C(=O)N2CCc3ncc(C(F)(F)F)cc3C2)(C(C)C)C1`, the result was inactive.

Turning to `CCc1cc(C2=C(C(=O)O)N(c3ccccc3C(F)(F)F)S(=O)(=O)c3ccccc32)cc2c1OCO2`, the outcome was inactive.

As to `O=C(O)c1[nH]n(-c2ccc(S(=O)(=O)O)cc2)c(=O)c1N=Nc1ccc(S(=O)(=O)O)cc1`, the result was inactive.

Take `Cc1ccc(-c2cc(C(F)(F)F)nn2-c2ccc(S(N)(=O)=O)cc2)cc1`: the result was inactive.

Regarding `CC(=O)OCC(COC(C)=O)OC(C)=O`, the outcome was inactive.

Regarding `O=C(N[C@@H](c1ccccc1)[C@@H]1CCCCN1)c1cccc(C(F)(F)F)c1Cl`, the concentration at half-maximal activity (AC50) is 30.3 µM (active).

Turning to `O=C(O)CC(O)(CC(=O)O)C(=O)O`, the outcome was inactive.

On to `Cc1cn([C@H]2C=C[C@@H](CO)O2)c(=O)[nH]c1=O`, for which the outcome was inactive.

For the compound `CCCC(=O)O`, the outcome was inactive.

Take `O=[Si]=O`: the result was inactive.

Take `CC(C)c1cccc(C(C)C)c1NC(=O)NS(=O)(=O)c1cc(C(C)(C)O)co1`: the outcome was inactive.

Turning to `CC(=O)CC(c1ccccc1)c1c(O)c2ccccc2oc1=O` (stereo not drawn), the outcome was inactive.

`Nc1nc(Cl)nc2c1ncn2[C@H]1C[C@H](O)[C@@H](CO)O1`: the result was inactive.

`CCCCCCCCCCCCCCOS(=O)(=O)O`: the concentration at half-maximal activity (AC50) is 8 µM (active).

Read-out in a further assay: Interleukin-1 alpha (IL1a), IL1A (gene 3552)
The assay is described as follows: BSK_KF3CT_IL1a: BioMAP Diversity Plus: KF3CT Assay for Interleukin-1 alpha (IL1a) Biomarker Activity (AID 2283070). The settings on record: primary human keratinocytes with fibroblasts; actives raise or lower the signal. In a few lines:
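Human keratinocyte plus foreskin fibroblast primary co-culture, sampled 24 h after chemical dosing. IL-1a measured by ELISA; responses fitted bidirectionally against DMSO baseline (negative control), so gain or loss of signal both count.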
In the case of `Oc1ccccc1O`, the AC50 is 4.75 µM (active).

As for `CCN(CC)CCOc1ccc(C(=C(Cl)c2ccccc2)c2ccccc2)cc1`, the concentration at half-maximal activity (AC50) was 14.5 µM (active).

As for `CC(COCC(C)OC(=O)c1ccccc1)OC(=O)c1ccccc1` (stereo not drawn), the result was inactive.

Consider `CC(C)OC(=O)C(C)(C)Oc1ccc(C(=O)c2ccc(Cl)cc2)cc1`, for which the outcome was inactive.

Take `Cc1cc(Cc2ccc(N)c(C)c2)ccc1N`: the outcome was inactive.

As for `C/C=C/C=C/C(=O)O`, the result was inactive.

Regarding `CCCCCCCCCCCCCCCCO`, the outcome was inactive.

Consider `CC(=O)OC1CC(C)OC(C)O1` (stereo not drawn), for which the outcome was inactive.

As to `O=C(Oc1ccccc1)c1cccc(C(=O)Oc2ccccc2)c1`, the outcome was inactive.

For the compound `CC(C)(C)c1ccccc1`, the outcome was inactive.

In the case of `O=C1OC(c2ccc(O)cc2)(c2ccc(O)cc2)c2ccccc21`, the concentration at half-maximal activity (AC50) is 28.8 µM (active).

On to `CCOCCOCCO`, for which the outcome was inactive.

With `CC(C)(O)c1ccc(CNC(=O)c2cccnc2Oc2ccc(F)cc2)cc1`, the result was inactive.

In the case of `CC(C)COC(=O)CCCCC(=O)OCC(C)C`, the outcome was inactive.

In the case of `CC(=O)[C@@]1(O)CC[C@H]2[C@@H]3CCC4=CC(=O)CC[C@]4(C)[C@H]3CC[C@@]21C`, the result was inactive.

As to `COC(=O)CCC(=O)OC`, the result was inactive.

For the compound `CO[C@@H]1COCC[C@@H]1N[C@@H]1CC[C@@](C(=O)N2CCc3ncc(C(F)(F)F)cc3C2)(C(C)C)C1`, the result was inactive.

In the case of `CCc1cc(C2=C(C(=O)O)N(c3ccccc3C(F)(F)F)S(=O)(=O)c3ccccc32)cc2c1OCO2`, the outcome was inactive.

With `O=C(O)c1[nH]n(-c2ccc(S(=O)(=O)O)cc2)c(=O)c1N=Nc1ccc(S(=O)(=O)O)cc1`, the result was inactive.

As for `Cc1ccc(-c2cc(C(F)(F)F)nn2-c2ccc(S(N)(=O)=O)cc2)cc1`, the result was inactive.

For `CC(=O)OCC(COC(C)=O)OC(C)=O`, the result was inactive.

For the compound `O=C(O)CC(O)(CC(=O)O)C(=O)O`, the outcome was inactive.

As to `Cc1cn([C@H]2C=C[C@@H](CO)O2)c(=O)[nH]c1=O`, the outcome was inactive.

Turning to `CCCC(=O)O`, the outcome was inactive.

Turning to `O=[Si]=O`, the result was inactive.

Take `CC(C)c1cccc(C(C)C)c1NC(=O)NS(=O)(=O)c1cc(C(C)(C)O)co1`: the outcome was inactive.

In the case of `CC(=O)CC(c1ccccc1)c1c(O)c2ccccc2oc1=O` (stereo not drawn), the outcome was inactive.

`Nc1nc(Cl)nc2c1ncn2[C@H]1C[C@H](O)[C@@H](CO)O1`: the outcome was inactive.

On to `CCCCCCCCCCCCCCOS(=O)(=O)O`, for which the AC50 was 10.3 µM (active).
